# Results filed as inconclusive are left out. Activity calls are given as the source filed them. Unless noted, calls come from the whole dose curve; as a rule, active = well fitted curve in the direction sought with a large enough effect in the repeat runs; inconclusive = weak or mixed curves; inactive = no such curve, though single readings can be large; an effect the other way counts as inactive or inconclusive.
# Test system: not listed separately
# Assay: qHTS assay to identify small molecule antagonists of the estrogen related receptor (ERR) signaling pathway - cell viability counter screen (AID 1224818);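 note: viability measured after 17.5 h of compound exposure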
# Details: ERR reporter cell line viability counter screen; series mostly up to 46.1 µM; viability change, negative = cytotoxic: at the top concentration
# Outline: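 Quantitative high-throughput viability counter screen in ERR cells. Compounds (DMSO) incubated 17.5 h at 37 C; read-out was CellTiter-Fluor fluorescence.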
# % is set by controls: 0 for no effect and ±100 for the full control effect.
row,SMILES,"viability change, negative = cytotoxic"
1,C[N+](C)(C)CCOC(=O)CCC(=O)OCC[N+](C)(C)C,-9.66% (inactive)
2,CN(C)CCCN1c2ccccc2Sc2ccccc21,-12.8% (inactive)
3,NC(N)=NCCC[C@H](N)C(=O)O,4.29% (inactive)
4,CCCNCC(O)COc1ccccc1C(=O)CCc1ccccc1 (stereo unspecified),-10.2% (inactive)
5,CNCCCN1c2ccccc2CCc2ccccc21,-13.7% (inactive)
6,CC(=O)c1ccc2c(c1)N(CCCN(C)C)c1ccccc1S2,-17.5% (inactive)

# Test system: not listed separately
# Assay: qHTS assay to identify small molecule antagonists of the estrogen related receptor (ERR) signaling pathway (AID 1224819; note: nearly all actives have a fitted effect of over 50% in size; note: potency is the fitted concentration of half-maximal effect;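 for activity change, negative = inhibition: luminescence from an ERR-driven luciferase reporter measured with One-Glo reagent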)
# Details: ERR reporter cell line, luciferase inhibition; series mostly up to 46.1 µM; activity change, negative = inhibition: at the top concentration
# Outline: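 ERR reporter cell line (NTP) plated at 2,000 cells/well, settled 6 h at 37C/5% CO2, then exposed to LOPAC compounds for 18 h at 37C. One-Glo luciferase luminescence read after 30 min at room temperature.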
SMILES,"activity change, negative = inhibition",Potency
CN(C)CCCN1c2ccccc2Sc2ccccc21,-5.34% (inactive),
NC(N)=NCCC[C@H](N)C(=O)O,5.52% (inactive),
CC(C)C[C@H]1C(=O)N2CCC[C@H]2[C@]2(O)O[C@](NC(=O)[C@@H]3C=C4c5cccc6[nH]c(Br)c(c56)C[C@H]4N(C)C3)(C(C)C)C(=O)N12,,16.8 µM (active)

# Test system: not listed separately
# Assay: qHTS assay to identify small molecule agonists of the estrogen related receptor (ERR) signaling pathway (AID 1224820)
# Details: ERR reporter cell line, luciferase agonist mode; series mostly up to 46.1 µM; activation: at the top concentration
# Outline: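 An ERR cell line provided by NTP was seeded at 2,000 cells per well and allowed to settle for 6 h before compounds in DMSO were added. After 18 h at 37 C, luciferase activity was measured by One-Glo luminescence.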
row,SMILES,activation
1,CN(C)CCCN1c2ccccc2Sc2ccccc21,1.61% (inactive)
2,NC(N)=NCCC[C@H](N)C(=O)O,6.76% (inactive)
3,CC(C)C[C@H]1C(=O)N2CCC[C@H]2[C@]2(O)O[C@](NC(=O)[C@@H]3C=C4c5cccc6[nH]c(Br)c(c56)C[C@H]4N(C)C3)(C(C)C)C(=O)N12,-75% (inactive)
4,OCc1cc(C(O)CNCCCCCCOCCCCc2ccccc2)ccc1O (stereo unspecified),-41.5% (inactive)

# Test system: estrogen-related receptor alpha (ERRalpha) with PGC-1alpha coactivator, human
# Assay: qHTS assay to identify small molecule antagonists of the estrogen related receptor signaling pathway with the pleiotropic PPARgamma coactivator (PGC) (AID 1224821; calls by dose curve; note: nearly all actives have a fitted effect of over 50% in size; note: potency is the fitted concentration of half-maximal effect;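 for activity change, negative = inhibition: lower luminescence signal means antagonism of PGC/ERR signalling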)
# Details: ERR/PGC reporter cell line, luciferase, antagonist mode; series mostly up to 46.1 µM; activity change, negative = inhibition: at the top concentration
# Outline: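 A PGC/ERR cell line supplied by NTP is seeded, allowed 6 h at 37 C, and treated with test compounds in DMSO for 18 h. Signal is then measured as luciferase luminescence using One-Glo.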
SMILES,"activity change, negative = inhibition",Potency
CN(C)CCCN1c2ccccc2Sc2ccccc21,16.5% (inactive),
NC(N)=NCCC[C@H](N)C(=O)O,-0.283% (inactive),
CC(C)C[C@H]1C(=O)N2CCC[C@H]2[C@]2(O)O[C@](NC(=O)[C@@H]3C=C4c5cccc6[nH]c(Br)c(c56)C[C@H]4N(C)C3)(C(C)C)C(=O)N12,,16.2 µM (active)
OCc1cc(C(O)CNCCCCCCOCCCCc2ccccc2)ccc1O (stereo unspecified),4.52% (inactive),

# Test system: not listed separately
# Assay: qHTS assay to identify small molecule antagonists of the estrogen related receptor signaling pathway with the pleiotropic PPARgamma coactivator (PGC) cell viability counter screen (AID 1224822)
# Details: ERR/PGC reporter cell line viability counter screen; series mostly up to 46.1 µM; viability change, negative = cytotoxic: at the top concentration
# Outline: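 Cytotoxicity in the PGC/ERR cell line is assessed with CellTiter-Fluor, read as fluorescence intensity 30 min after reagent addition, following 17.5 h compound treatment at 37 C.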
row,SMILES,"viability change, negative = cytotoxic"
1,C[N+](C)(C)CCOC(=O)CCC(=O)OCC[N+](C)(C)C,-7.59% (inactive)
2,NC(N)=NCCC[C@H](N)C(=O)O,11.9% (inactive)
3,CCCNCC(O)COc1ccccc1C(=O)CCc1ccccc1 (stereo unspecified),-12.8% (inactive)
4,OCc1cc(C(O)CNCCCCCCOCCCCc2ccccc2)ccc1O (stereo unspecified),-2.36% (inactive)
5,CC(=O)c1ccc2c(c1)N(CCCN(C)C)c1ccccc1S2,-20.5% (inactive)

# Test system: not listed separately
# Assay: qHTS assay to identify small molecule agonists of the estrogen related receptor signaling pathway with the pleiotropic PPARgamma coactivator (PGC) (AID 1224823)
# Details: ERR/PGC reporter cell line, luciferase agonist mode; series mostly up to 46.1 µM; activation: at the top concentration
# Outline: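 Compounds dissolved in DMSO are added by pin tool to PGC/ERR cells that have settled for 6 h, and incubation continues 18 h at 37 C. Reporter output is measured as One-Glo luminescence.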
row,SMILES,activation
1,CN(C)CCCN1c2ccccc2Sc2ccccc21,4.46% (inactive)
2,NC(N)=NCCC[C@H](N)C(=O)O,-0.792% (inactive)
3,CC(C)C[C@H]1C(=O)N2CCC[C@H]2[C@]2(O)O[C@](NC(=O)[C@@H]3C=C4c5cccc6[nH]c(Br)c(c56)C[C@H]4N(C)C3)(C(C)C)C(=O)N12,-20.4% (inactive)
4,OCc1cc(C(O)CNCCCCCCOCCCCc2ccccc2)ccc1O (stereo unspecified),2.68% (inactive)

# Reference: PubChem BioAssay (Tox21)
